# Measured values from PubChem BioAssay (NCATS).
# A number with no mark means an inactive call. Results filed as inconclusive are left out. Entries that show only a call come without a potency. The source made the active and inactive calls. Calls come from the whole dose curve; as a rule, active = well fitted curve in the direction sought with a large enough effect; inconclusive = small, poorly fitted or top-dose-only effect, or another doubt; inactive = no such curve, though single readings can be large; an effect the other way counts as inactive or inconclusive. Peptide text beside a SMILES is read from it.
# Experiments:
# [1] = qHTS to identify inhibitors of the type 1 interferon - major histocompatibility complex class I in skeletal muscle: primary screen against the NCATS Mechanism Interrogation Plate v5.0 (MIPE) Libary (AID 1347411); note: nearly all actives have a fitted effect of over 65% in size; note: potency is the fitted concentration of half-maximal effect
# Procedure, shortened: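 HLA-B HiBit myoblasts, dexamethasone-free medium + 4 ng/ml IFN-b, 24 h compound, 11-pt 1:3 from 46 uM final. Readout: Nano-Glo HiBiT lytic luminescence after 10 min lysis, RT.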
# [2] = target: Protein phosphatase 1D (Homo sapiens) (UniProt O15297); experiment: RapidFire Mass Spectrometry qHTS Assay for Modulators of WT P53-Induced Phosphatase 1 (WIP1) (AID 1347424);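 note: amount of dephosphorylated VEPPL-S-QETFS peptide product formed by WIP1; series mostly up to about 63 µM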
# Procedure, shortened: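 Mass-spectrometric measurement of dephosphorylated peptide after a 5 min room-temperature reaction of 10 nM WIP1 with 2 uM phosphopeptide, following 1 h compound preincubation in 30 mM MgCl2 buffer.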
# [3] = target: Protein phosphatase 1D (Homo sapiens) (UniProt O15297); experiment: Rhodamine-PBP qHTS Assay for Modulators of WT P53-Induced Phosphatase 1 (WIP1) (AID 1347425)
# Procedure, shortened: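 The read-out is the change in Rhodamine-PBP fluorescence (f1 - f0, ex 525/em 598 nm) as Pi is released, read each minute for 11 min. Final reaction: 5 nM WIP1, 10 uM phosphopeptide VEPPL-pS-QETFS, 10 uM Rh-PBP, 50 mM Tris-HCl pH 7.5, 30 mM MgCl2. Compound was preincubated with enzyme for 1 hour at room temperature.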
# [4] = Primary qHTS for inhibitors of La Crosse Virus (LACV) - induced cell death in SH-SY5Y cells (AID 1508616);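 note: top concentration of the series differs between compounds; higher means more rescue of cells from virus-induced death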
# Procedure, shortened: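 Cytopathicity rescue screen: compounds pinned onto SH-SY5Y cells, which are then infected with LACV (MOI 0.01) and held 6 days at 37C. Percent activity is scaled between infected DMSO control and uninfected DMSO control.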
# [5] = target: Calcium and integrin-binding protein 1 (Homo sapiens) (UniProt Q99828); experiment: Primary qHTS for Identification of Calcium Integrin Binding Protein 1 (CIB1) Competitor (AID 1508620);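 note: GST tagged CIB1 binding a fluorescein labelled alphaIIb integrin peptide tracer; top concentration of the series differs between compounds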
# Procedure, shortened: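 Fluorescence polarization competition: CIB1-GST (1 uM final) preincubated with compound 15 min at room temperature, then FITC-labeled alphaIIb peptide (100 nM final) added for another 15 min. Polarization read at Ex 480/Em 540.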
# [6] = Counterscreen qHTS for small molecule stabilizers of the endoplasmic reticulum resident proteome: GLuc-NoTag assay (AID 1508627); note: series mostly up to about 76 µM
# Procedure, shortened: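 Secreted GLuc lacking the SERCaMP modification is measured in SH-SY5Y cells exposed to compound for 19 h and then to thapsigargin (100 nM, 4 h) to deplete ER calcium; hits retested at 11 concentrations, up to 76.6 uM.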
# [7] = target: Calcium and integrin-binding protein 1 (Homo sapiens) (UniProt Q99828); experiment: Confirmatory qHTS for Identification of Calcium Integrin Binding Protein 1 (CIB1) Competitor (AID 1508617); note: potency is the fitted concentration of half-maximal effect; nearly all actives have a fitted effect of over 65% in size
# Text: Assay Provider: Ulhas P. Naik, PhD
# Sidney Kimmel Medical College
# Thomas Jefferson University, Philadelphia, PA
# Primary function of platelets is to maintain hemostasis. At the site of vascular injury, platelets adhere to adhesive proteins such as collagen and von Willebrand factor. Adherent platelets are activated and generate soluble platelet agonists such as thrombin, ADP and thromboxane A2. Following exposure of circulating platelets to these agonists, results in platelet shape change, granule secretion and activation of platelet integrin alphaIIb-beta3. Ligand binding to activated integrin alphaIIb-beta3 triggers outside-in signaling, leading to platelet aggregation, stabilization of platelet plug, and clot retraction. Upon atherosclerotic plaque rupture also causes platelet plug formation, which underlies a number of cardiovascular diseases such as myocardial infraction and stroke. A number of anti-platelet drugs such as aspirin, clopidogrel, prasugrel, vorapaxar, and eptifibatide are currently available to prevent the thrombotic complications. However, these anti-platelet agents have several limitations including inherent variability in individual responses, developing resistance, and serious bleeding side effects. […]
# To develop fluorescence polarization (FP) assay using fluorescently labeled alphaIIb peptide and CIB1 protein. […]
# 7; Detection; Ex 480/ Em 540; ViewLux Fluorescence Read […]
# [8] = Validation qHTS assay for inhibitors of Activation Induced Cytidine Deaminase (AID): UDG Counterscreen signal (AID 1347427)
# Procedure, shortened: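 Fluorescence at 560 nm excitation, 665 nm emission reports UDG signal after 250 mM NaOH (2x) addition and 30 min. Enzymes (AID 1 uM, UDG 2 U/mL, at 4/3x) preincubated 10 min with compound, then 4 h with 4x 250 nM DJC20/DJC23 substrate at room temperature.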
# [9] = target: Single-stranded DNA cytosine deaminase (Homo sapiens) (UniProt Q9GZX7); experiment: Validation qHTS assay for inhibitors of Activation Induced Cytidine Deaminase (AID): AID signal (AID 1347429)
# Procedure, shortened: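 AID+UDG coupled FRET deamination; cpds up to 114 uM final; DJC20/DJC23 substrate, 4 hr RT; NaOH stop, 30 min RT; read Ex 540/Em 590.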
# [10] = target: Calcium and integrin-binding protein 1 (Homo sapiens) (UniProt Q99828); experiment: Validation qHTS for Identification of Calcium Integrin Binding protein 1 (CIB1) Competitor (AID 1508618)
# Procedure, shortened: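 CIB1-GST (1 uM final) incubated 15 min at room temperature with compounds (up to 114 uM), then FITC-labelled alphaIIb peptide (100 nM) added. FP read (Ex 480/Em 540) after 15 min, pH 7.4 buffer containing 5 mM CaCl2.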
# Chain of Calcium and integrin-binding protein 1 (Homo sapiens) (Q99828 whole entry, looked up): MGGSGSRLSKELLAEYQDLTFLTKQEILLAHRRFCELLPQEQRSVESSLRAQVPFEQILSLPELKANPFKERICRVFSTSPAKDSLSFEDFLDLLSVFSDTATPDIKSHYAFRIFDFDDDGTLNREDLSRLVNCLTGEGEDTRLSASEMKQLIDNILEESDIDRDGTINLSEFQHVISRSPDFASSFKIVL
# Chain of Protein phosphatase 1D (Homo sapiens) (O15297 whole entry, looked up): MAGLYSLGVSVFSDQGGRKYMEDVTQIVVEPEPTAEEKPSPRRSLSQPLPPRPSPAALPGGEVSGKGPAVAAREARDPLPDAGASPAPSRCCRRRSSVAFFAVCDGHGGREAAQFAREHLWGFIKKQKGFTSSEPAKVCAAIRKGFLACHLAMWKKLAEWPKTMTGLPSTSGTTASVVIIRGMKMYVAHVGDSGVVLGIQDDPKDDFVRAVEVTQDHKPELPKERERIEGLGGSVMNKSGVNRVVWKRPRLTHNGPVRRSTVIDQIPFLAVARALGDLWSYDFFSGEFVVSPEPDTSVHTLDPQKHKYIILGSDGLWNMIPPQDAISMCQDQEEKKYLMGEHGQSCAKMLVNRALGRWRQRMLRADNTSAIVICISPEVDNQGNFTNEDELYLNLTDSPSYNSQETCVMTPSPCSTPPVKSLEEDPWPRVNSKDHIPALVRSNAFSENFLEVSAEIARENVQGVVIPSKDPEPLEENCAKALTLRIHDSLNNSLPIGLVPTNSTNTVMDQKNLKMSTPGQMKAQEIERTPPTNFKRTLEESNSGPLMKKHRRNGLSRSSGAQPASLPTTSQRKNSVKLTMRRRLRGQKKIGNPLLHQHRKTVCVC
# Chain of Single-stranded DNA cytosine deaminase (Homo sapiens) (Q9GZX7 whole entry, looked up): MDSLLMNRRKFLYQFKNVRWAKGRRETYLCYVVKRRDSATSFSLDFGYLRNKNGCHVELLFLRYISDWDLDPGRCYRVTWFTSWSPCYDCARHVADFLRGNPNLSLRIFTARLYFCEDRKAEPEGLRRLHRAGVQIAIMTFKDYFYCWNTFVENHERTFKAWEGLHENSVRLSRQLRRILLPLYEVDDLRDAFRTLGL
smiles,measurement,setting,value
CS(=O)(=O)OCCCCOS(C)(=O)=O,Potency,[1],inactive
same,Potency,[2],inactive
same,outcome,[3],inactive
same,Potency,[4],inactive
same,Potency,[5],inactive
COC(=O)[C@H](Cc1ccccc1)NC(=O)[C@@H](N)CC(=O)O (H-Asp-Phe-OMe),Potency,[1],inactive
same,Potency,[2],inactive
same,outcome,[3],inactive
same,Potency,[4],inactive
same,Potency,[5],inactive
Oc1ccc(OCc2ccccc2)cc1,Potency,[1],inactive
same,Potency,[2],inactive
same,Potency,[4],inactive
same,Potency,[5],inactive
O=C(O)c1cccc(-c2noc(-c3ccccc3F)n2)c1,Potency,[1],inactive
same,Potency,[2],inactive
same,outcome,[3],inactive
same,Potency,[4],inactive
same,Potency,[5],inactive
same,Potency,[6],inactive
COc1c2occc2cc2ccc(=O)oc12,Potency,[1],inactive
same,Potency,[2],inactive
same,outcome,[3],inactive
same,Potency,[4],inactive
same,Potency,[5],inactive
CCCc1cc(=O)[nH]c(=S)[nH]1,Potency,[1],inactive
same,Potency,[2],inactive
CCN(CCO)CCCC(C)Nc1ccnc2cc(Cl)ccc12 (stereo unspecified),"activity change, negative = inhibition",[1],7.97% [at 5.1 µM]
same,"activity change, negative = inhibition",[2],-4.11% [at 6.17 µM]
same,"activity change, negative = inhibition",[3],13.1% [at 4.81 µM]
same,activity change,[4],-0.436% [at 0.431 µM]
same,Potency,[5],inactive
Cn1c(NCCN(CCO)CCCc2ccc([N+](=O)[O-])cc2)cc(=O)n(C)c1=O,Potency,[1],inactive
same,Potency,[2],inactive
same,outcome,[3],inactive
same,Potency,[4],inactive
same,Potency,[5],inactive
S=c1nc[nH]c2nc[nH]c12,Potency,[1],inactive
same,Potency,[2],inactive
same,outcome,[3],inactive
same,Potency,[4],inactive
same,Potency,[5],inactive
CN(C)C(=O)COC(=O)Cc1ccc(OC(=O)c2ccc(N=C(N)N)cc2)cc1,Potency,[1],inactive
same,Potency,[2],inactive
same,outcome,[3],inactive
same,Potency,[5],inactive
O=C(O)c1cn(-c2ccc(F)cc2)c2cc(N3CCNCC3)c(F)cc2c1=O,Potency,[1],inactive
same,Potency,[2],inactive
same,outcome,[3],inactive
same,Potency,[5],inactive
same,Potency,[6],inactive
CC1Cc2ccccc2N1NC(=O)c1ccc(Cl)c(S(N)(=O)=O)c1 (stereo unspecified),Potency,[1],inactive
same,Potency,[2],inactive
same,outcome,[3],inactive
same,Potency,[4],inactive
same,Potency,[5],inactive
O=C(O)CCNC(=O)c1ccc(N=Nc2ccc(O)c(C(=O)O)c2)cc1,Potency,[1],inactive
same,Potency,[2],inactive
same,outcome,[3],inactive
same,Potency,[4],inactive
same,Potency,[5],inactive
CN1CCC(=C2c3ccccc3CCc3sccc32)CC1,Potency,[1],inactive
same,Potency,[2],inactive
same,outcome,[3],inactive
same,Potency,[4],inactive
same,Potency,[5],inactive
same,Potency,[6],inactive
O=C(NCCO[N+](=O)[O-])c1cccnc1,Potency,[1],inactive
same,Potency,[2],inactive
same,outcome,[3],inactive
same,Potency,[4],inactive
same,Potency,[5],inactive
Cc1ccc(S(=O)(=O)NC(=O)NN2CC3CCCC3C2)cc1 (stereo unspecified),Potency,[1],inactive
same,Potency,[2],inactive
same,outcome,[3],inactive
same,Potency,[4],inactive
same,Potency,[5],inactive
COc1cc(Nc2c(C#N)cnc3cc(OCCCN4CCN(C)CC4)c(OC)cc23)c(Cl)cc1Cl,Potency,[1],7.39 µM (active)
same,Potency,[2],inactive
same,Potency,[4],inactive
same,Potency,[7],44.7 µM (active)
same,Potency,[5],inactive
CCOC(=O)c1c(C)n(C)c2ccc(O)cc12,Potency,[1],inactive
same,Potency,[2],inactive
same,outcome,[3],inactive
same,Potency,[4],inactive
same,Potency,[5],inactive
CNC[C@H](O)c1ccc(O)c(O)c1,Potency,[1],inactive
same,Potency,[2],inactive
same,Potency,[8],inactive
same,outcome,[9],inactive
same,Potency,[4],inactive
same,outcome,[10],inactive
same,Potency,[5],inactive
Nc1ncn([C@H]2C[C@H](O)[C@@H](CO)O2)c(=O)n1,Potency,[1],inactive
same,Potency,[2],inactive
same,outcome,[3],inactive
same,Potency,[5],inactive
Cc1c(OCC(F)(F)F)ccnc1CS(=O)c1nc2ccccc2[nH]1 (stereo unspecified),Potency,[1],inactive
same,Potency,[2],inactive
same,outcome,[3],inactive
same,Potency,[8],inactive
same,outcome,[9],inactive
same,Potency,[4],inactive
same,outcome,[10],inactive
same,Potency,[5],inactive
COc1ccc2cc([C@H](C)C(=O)O)ccc2c1,Potency,[1],inactive
same,Potency,[2],inactive
same,outcome,[3],inactive
same,Potency,[8],inactive
same,outcome,[9],inactive
same,outcome,[10],inactive
same,Potency,[5],inactive
Cc1nc(-c2ccc(OCC(C)C)c(C#N)c2)sc1C(=O)O,Potency,[1],inactive
same,Potency,[2],inactive
same,outcome,[3],inactive
same,Potency,[4],inactive
same,Potency,[5],inactive
COC1=C(OC)C(=O)C(CCCCCCCCCCO)=C(C)C1=O,Potency,[1],inactive
same,Potency,[2],inactive
same,outcome,[3],inactive
same,Potency,[4],inactive
same,Potency,[5],inactive
O=C(NCC1CCCCN1)c1cc(OCC(F)(F)F)ccc1OCC(F)(F)F (stereo unspecified),Potency,[1],inactive
same,Potency,[2],inactive
same,Potency,[4],inactive
same,Potency,[5],inactive
CC(=O)NC[C@H]1CN(c2ccc(N3CCOCC3)c(F)c2)C(=O)O1,Potency,[1],inactive
CCCS(=O)c1ccc2nc(NC(=O)OC)[nH]c2c1 (stereo unspecified),Potency,[1],inactive
same,Potency,[2],inactive
same,outcome,[3],inactive
same,Potency,[5],inactive
CC(C)Oc1ccc2c(=O)c(-c3ccccc3)coc2c1,Potency,[1],inactive
same,Potency,[2],inactive
same,outcome,[3],inactive
same,Potency,[4],inactive
same,Potency,[5],inactive
Clc1ccc(C(Cn2ccnc2)OCc2c(Cl)cccc2Cl)c(Cl)c1 (stereo unspecified),Potency,[1],inactive
same,Potency,[2],inactive
same,outcome,[3],inactive
same,Potency,[4],inactive
same,Potency,[5],inactive
O=C(NC(Cc1cc(=O)[nH]c2ccccc12)C(=O)O)c1ccc(Cl)cc1 (stereo unspecified),Potency,[1],inactive
same,Potency,[2],inactive
same,outcome,[3],inactive
same,Potency,[5],inactive
c1cnc2cc3c(cc2n1)C1CNCC3C1,Potency,[1],inactive
same,Potency,[2],inactive
same,outcome,[3],inactive
same,outcome,[10],inactive
same,Potency,[5],inactive
